VDR inhibitor: inhibitors of human vitamin D receptor. VDR-SRC2-3 peptide fluorescence polarization, 2 h. 400,000 compounds, 0.93% hits. Potency, µM, inactives show max response, negative = inhibition, hits mostly inhibitors
Target sequence (P11473 whole entry, looked up): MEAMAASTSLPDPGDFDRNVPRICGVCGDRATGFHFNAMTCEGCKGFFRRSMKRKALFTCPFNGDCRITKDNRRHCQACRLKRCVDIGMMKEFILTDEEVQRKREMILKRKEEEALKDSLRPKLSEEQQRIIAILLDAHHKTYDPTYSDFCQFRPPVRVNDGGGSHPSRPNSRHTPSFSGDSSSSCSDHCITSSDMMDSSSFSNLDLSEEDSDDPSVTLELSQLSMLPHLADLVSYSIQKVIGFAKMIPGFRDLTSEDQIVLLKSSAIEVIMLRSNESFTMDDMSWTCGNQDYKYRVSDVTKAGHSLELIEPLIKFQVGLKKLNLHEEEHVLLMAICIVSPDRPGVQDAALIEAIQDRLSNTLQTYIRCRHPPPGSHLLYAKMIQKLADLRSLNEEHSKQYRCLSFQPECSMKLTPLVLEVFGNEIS
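Two reagent solutions held at 4 deg C in the dark were dispensed, compounds pinned at 23 nl, and the mixture incubated 2 h at room temperature. Read-out: fluorescence polarization of VDR–SRC2-3 peptide binding.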
KAT2A inh: GCN5L2 (KAT2A) acetyltransferase inhibition; Potency, µM (titrated, usually from 58.9 µM), without a hit: top-dose activity change, negative = inhibition, actives largely listed as inhibitors; GCN5L2 HAT assay, ThioGlo1 CoA-SH fluorescence; Q92830; 390,000 compounds, 0.21% hits
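GCN5L2 (20nM final) in 50mM HEPES, 0.1mM EDTA pH 7.5, 0.01% Tween-20 was preincubated 15 min at room temperature with compound, then given ThioGlo1 (50uM), H3(1-25) peptide (75uM) and acetyl-CoA (70uM); CoA-thiol fluorescence (Ex340/Em540) was read at 0 and 20 min.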
PLK1 PBD block: inhibitors of human PLK1 polo-box domain binding. P53350. Plk1 PBD binding of FITC phosphopeptide, fluorescence polarization. Potency, µM, without a hit: max response, negative = inhibition, hits mostly inhibitors. 360,000 compounds, 2.8% hits; further: series mostly up to about 57 µM; nearly all actives have a fitted effect of over 65% in size
12-LOX inh: inhibitors of human 12S-lipoxygenase ALOX12. P18054. purified 12hLO, xylenol orange hydroperoxide absorbance. Potency, µM (series often up to 108 µM), without a hit: top-dose activity change, negative = inhibition, hits mostly inhibitors. 580,000 compounds, 1.1% hits. AID 1671190
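Purified human 12hLO (150 nM final) in 25 mM Hepes, 0.01% Triton X-100, pH 7.0 was preincubated 15 min at room temperature with compound. Then 40 uM arachidonic acid was added, 30 min. Hydroperoxide was read by Fe-XO absorbance ratio 573/405 nm.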
Active calls of the source: *; ! = not confirmed by another sample; [ ] = remark or other dose. Only some compounds are listed: those with a hit (about 3% of all), similar ones and a draw of the others. The call rests on the fitted dose curve; in most records, active means well fitted curve in the direction sought with a large enough effect; inconclusive means small, poorly fitted or top-dose-only effect, or another doubt; inactive means no such curve, though single readings can be large; an effect the other way counts as inactive or inconclusive. On the % scale 0 is the no-effect control and ±100 the full control effect; potency means the concentration at half of the fitted maximal effect.

Screening CC[C@@]1(c2ccccc2OC)C(=O)N(C(=O)OC)N1C(=O)OC returned VDR inhibitor 24%, KAT2A inh -7% and PLK1 PBD block inconclusive.
CC(=O)C1=C(O)C(=O)N(c2ccccn2)C1c1ccc(Cl)cc1 (stereo unspecified) was read as VDR inhibitor -14%, KAT2A inh -3%, PLK1 PBD block -8% and 12-LOX inh inconclusive.
For COc1cc(Br)c(C(=O)c2nccc3cc(OC)c(OC)cc23)cc1OC the results were VDR inhibitor -18%, KAT2A inh -22%, PLK1 PBD block 6µM* and 12-LOX inh 2%.
Cc1ccc(-c2cc(C(=O)NCCN3CCOCC3)c3ccccc3n2)o1 was read as VDR inhibitor 8%, KAT2A inh 13µM*, PLK1 PBD block -13% and 12-LOX inh inconclusive.
`CC(=O)C1=C(O)C(=O)N(c2nccs2)C1c1ccccc1` (stereo unspecified) gave VDR inhibitor 2%, KAT2A inh -6%[0.501 µM], PLK1 PBD block -5% and 12-LOX inh 8.9µM*.
`Cc1onc(-c2ccccc2)c1C(=O)NN=Cc1cc(Cl)cc(Cl)c1O` gave 12-LOX inh 13µM*.
`CC(N)c1ccc(NS(C)(=O)=O)cc1` (stereo unspecified) gave 12-LOX inh 7%.
Cc1cc(C(=O)N(C)Cc2c(F)cccc2Cl)c2ccccc2n1 was read as VDR inhibitor 7%, KAT2A inh -2%, PLK1 PBD block -1% and 12-LOX inh -20%.
For COc1ccc(C(=O)NC2CCN(c3cc(-c4ccc(F)cc4)[nH]n3)C2)c(OC)c1 (stereo unspecified) the results were 12-LOX inh 4%.
Screening Cc1cccc(C)c1Nc1c(-c2ccc(O)cc2)nc2sccn12 returned VDR inhibitor inconclusive, KAT2A inh -2% and 12-LOX inh 20µM*.
Screening CSc1ccccc1NC(=O)CN(C)C(c1ccccc1)c1ccccc1 returned 12-LOX inh -6%.
`COc1ccc2ccc(O)c(CN3CCN(S(=O)(=O)c4cccc(C(F)(F)F)c4)CC3)c2c1` gave VDR inhibitor -13%, KAT2A inh -12%, PLK1 PBD block -19% and 12-LOX inh -14%.
Cc1cc(C(=O)OCC(=O)Nc2c(F)cccc2F)c(C)n1-c1ccccc1 was read as VDR inhibitor inconclusive, KAT2A inh -5%, PLK1 PBD block 21µM* and 12-LOX inh 2%.
`Cc1cc(Cl)c2oc(C(=O)N(C)CCc3cnn(C)c3)c(C)c2c1` gave VDR inhibitor -27%, KAT2A inh -3%, PLK1 PBD block 24µM* and 12-LOX inh 2%.
`CCCN(CCC)c1nc(-c2ccccc2O)nc2ccccc12` gave 12-LOX inh -9%.
Cc1oc(-c2ccccc2)nc1C(=O)N1CCN(c2ccc(F)cc2)CC1 was read as VDR inhibitor inconclusive, KAT2A inh -23%, PLK1 PBD block 30µM* and 12-LOX inh 8%.
For Cc1ccc(NC(=O)CSCc2ccco2)cc1 the results were VDR inhibitor -5%, KAT2A inh -2%, PLK1 PBD block -14% and 12-LOX inh 0%.
Cc1ccc(S(=O)(=O)NCC(C)n2nc(C)cc2C)cc1 (stereo unspecified) was read as VDR inhibitor -9%, KAT2A inh -4%, PLK1 PBD block 46% and 12-LOX inh -7%.
`CC(C)(C)c1nc2cc(Cl)c([N+](=O)[O-])cc2o1` gave VDR inhibitor 79µM*, KAT2A inh 0%, PLK1 PBD block 27µM* and 12-LOX inh 1%.
For Oc1ccccc1/C=N/n1cnn(Cc2ccccc2Cl)c1=S the results were VDR inhibitor inconclusive, KAT2A inh -5%, PLK1 PBD block 4.7µM* and 12-LOX inh inconclusive.
`CCCCC/C=C\CC(O)/C=C/c1cccc(CC(O)CCCCO)n1` (stereo unspecified) gave VDR inhibitor 50µM*! and KAT2A inh -5%.
For COc1cc(/C=C(/C#N)C(=O)c2cccc(C)c2)cc(Cl)c1O the results were 12-LOX inh 82%.
`O=C(NC(=S)Nc1cccc(C(F)(F)F)c1)c1ccc2nonc2c1` gave VDR inhibitor -1%, KAT2A inh -5%, PLK1 PBD block -16% and 12-LOX inh 35µM*.
`CC(=O)Oc1ccc(C(=O)Nc2ccccc2C(=O)Nc2ccc(C(=O)O)cc2)cc1` gave VDR inhibitor -7%, KAT2A inh 0%, PLK1 PBD block -7% and 12-LOX inh 4.5µM*.
Screening O=C(O)CCn1c(SCc2ccccc2)nc2ccccc21 returned VDR inhibitor -9%, KAT2A inh -16%, PLK1 PBD block 2% and 12-LOX inh -23%.
Screening CCCN1CCc2c(sc(NC(=S)NC(=O)c3ccccc3)c2C#N)C1 returned VDR inhibitor inconclusive, KAT2A inh -18%, PLK1 PBD block 7.5µM* and 12-LOX inh inconclusive.
Screening Cc1ccc(-c2cc(-c3ccc4c(c3)OCO4)c(C#N)c(N)n2)o1 returned VDR inhibitor 2%, KAT2A inh inconclusive, PLK1 PBD block -24% and 12-LOX inh inconclusive.
For Cc1ccc(/C=N/Nc2ccc(S(=O)(=O)Nc3ccc(Cl)cc3)cc2[N+](=O)[O-])cc1 the results were 12-LOX inh 9%.
CCOC(=O)CSc1nc(C2CC2)cc(-c2ccc(Cl)cc2)c1C#N was read as VDR inhibitor -14%, KAT2A inh -19%, PLK1 PBD block 24µM* and 12-LOX inh -8%.
`Cc1oc(-c2cccs2)nc1CC(=O)NCc1ccc(CN2CCC(C)CC2)cc1` gave 12-LOX inh -6%.
`Cc1ccc(N2CCN(C(=S)c3ccc(N(C)C)cc3)CC2)cc1` gave VDR inhibitor inconclusive, KAT2A inh -5%, PLK1 PBD block 17µM* and 12-LOX inh inconclusive.
Cc1ccc(NC(=S)Nc2cccc3ccccc23)cc1F was read as VDR inhibitor -10%, KAT2A inh -20%, PLK1 PBD block -12% and 12-LOX inh 40µM*.
N#Cc1ccc(CSc2ccccc2C(=O)Nc2ccc3c(c2)OCCCO3)cc1 was read as 12-LOX inh 14µM*.
For Cc1ccc(C(=O)COC(=O)CNC(=O)CNC(=O)c2ccc(C)cc2)cc1 the results were VDR inhibitor -24%, KAT2A inh -6%, PLK1 PBD block -4% and 12-LOX inh 1%.
O=C(c1cn[nH]c1)N1CCC(c2nc(CCOCC3CC3)no2)C1 (stereo unspecified) was read as 12-LOX inh 40%.
`CC(C)CNc1nc2c(c(=O)[nH]c(=O)n2C)n1C(C)C` gave 12-LOX inh 20%.
CCCCC[C@H](O)/C=C/[C@H]1C(=O)C=C[C@@H]1C/C=C\CCCC(=O)O was read as VDR inhibitor 32µM*, KAT2A inh -2% and 12-LOX inh -8%[12.5 µM].
Screening CCc1nnc(NS(=O)(=O)c2ccc(NC(=S)NC(=O)c3ccc(F)cc3)cc2)s1 returned VDR inhibitor inconclusive, KAT2A inh -5%, PLK1 PBD block -13% and 12-LOX inh 22µM*.
For CC1(C)CC(NC(=O)Nc2ccc(OC(F)F)cc2)CC(C)(C)N1 the results were 12-LOX inh 10%.

Assay outcomes: PubChem, National Center for Advancing Translational Sciences (NCATS)
